This excerpt belongs to a sample that is enriched for hits.
Sa growth 42C: blocks Staphylococcus aureus growth; S. aureus RN4220 growth, OD600, 20 h, 42 °C; stronger effect = lower value; relative growth, % (no concentration beside the values); 170,000 tested, 0.53% active; AID 720641;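 active means relative growth at most 50% at the other temperature and 20+ points below 30 °C, or under 10% at both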
S aureus helic: S. aureus DNA helicase inhibition. inhibition, % (test concentration not listed). purified S. aureus helicase, fluorescence unwinding assay. 120,000 tested, 0.05% active; in the data active means inhibition above about 25%, passing the limit was not always enough;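 further: 0% = mean of negative control wells and 100% = mean of positive control wells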
An asterisk follows results filed as active.

What do the screens show for `Cc1ccc2cc(CN(C(=O)c3cnccn3)C3CCCCC3)c(=O)[nH]c2c1`?
Sa growth 42C: 104; S aureus helic: 10

What do the screens show for `NNc1nnc(-c2ccccc2)c(-c2ccccc2)n1`?
Sa growth 42C: 31; S aureus helic: 23

What do the screens show for `CSc1cccc(-c2nnc(NC(=O)c3ccc4c(c3)OCCO4)o2)c1`?
Sa growth 42C: 7.7*

What do the screens show for `O=C1c2ccccc2-c2nc3nonc3nc21`?
Sa growth 42C: 53; S aureus helic: -32

Results for CCN1CCCC1CNC(=O)Nc1ccc(Cl)c(Cl)c1 (stereo not given) ?
Sa growth 42C: 0.6*; S aureus helic: 10

What do the screens show for `CCN1CCc2c(OC)cccc2C1=O`?
Sa growth 42C: 94; S aureus helic: 4

How did O=C(Nc1ccncc1)c1ccc(Oc2cc(Cl)cc(Cl)c2)o1 do in these assays?
Sa growth 42C: 4.9*

Results for Cc1c(C)c(C)c(C(=O)c2ccccc2C(=O)N2CCOCC2)c(C)c1C ?
Sa growth 42C: 102

How did CN1/C(=C/C#N)Sc2ccccc21 do in these assays?
Sa growth 42C: 88; S aureus helic: -74

Results for COc1ccc(NC(=O)CSC2=Nc3ccccc3C3=NC(CCC(=O)NCCc4ccccc4)C(=O)N23)c(OC)c1 (stereo not given) ?
Sa growth 42C: 88

What do the screens show for `CCNC(=O)Nc1nc2ccccc2s1`?
Sa growth 42C: 115; S aureus helic: -15

Results for COc1ccc(-c2cc(=NCCc3ccccc3)c3cc(C)ccc3o2)cc1 ?
Sa growth 42C: 14; S aureus helic: 46*

What do the screens show for `N#CC(C#N)=NNc1ccc2c(c1)OCO2`?
Sa growth 42C: 0.6*; S aureus helic: 18

What do the screens show for `CN(CCOC(=O)c1ccc(OC(F)(F)F)cc1)c1ccc(C#N)cn1`?
Sa growth 42C: 96

Results for Cc1n[nH]c(C)c1CCCOc1ccccc1 ?
Sa growth 42C: 8.3*; S aureus helic: -2

How did O=C1NC(=S)NC(=O)C1=Cc1cccc(O)c1Cl do in these assays?
Sa growth 42C: 119; S aureus helic: 7

How did O=c1oc(-c2cccs2)nc2scc(-c3ccccc3)c12 do in these assays?
Sa growth 42C: 99; S aureus helic: -30

Results for N#C/C(=N\Nc1cccc(Cl)c1)C(=O)c1ccco1 ?
Sa growth 42C: 1.8*; S aureus helic: -9

How did CC1CC(C)CN(C(=O)/C=C/c2ccc(Cl)cc2)C1 (stereo not given) do in these assays?
Sa growth 42C: 95; S aureus helic: 4

Results for COC(=O)c1c(N)n(-c2ccc(OC)cc2)c2nc3ccccc3nc12 ?
Sa growth 42C: 85; S aureus helic: -6

Results for Cc1nc(-c2c[nH]c(C(=O)O)c2)cs1 ?
Sa growth 42C: 71; S aureus helic: 49*

How did Cc1nc2c(C(=O)NCCC(C)C)c[nH]n2c(=O)c1Cl do in these assays?
Sa growth 42C: 101; S aureus helic: 8

What do the screens show for `COc1cccc(OCc2nnc(SCc3ccccc3)n2C)c1`?
Sa growth 42C: 3.8*; S aureus helic: 17

Results for N#Cc1c(O)c(C=C2C=CC(=O)C=C2)n2ccccc12 ?
Sa growth 42C: 77; S aureus helic: -6

Results for c1csc(-c2cc(N3CCOCC3)c3ccccc3n2)c1 ?
Sa growth 42C: 97; S aureus helic: 30

What do the screens show for `Cc1cc(C)n(CCC(=O)O)n1`?
Sa growth 42C: 99; S aureus helic: 4

How did CCOC(=O)C(C#N)c1nc2ccccc2nc1N(CC)CC (stereo not given) do in these assays?
Sa growth 42C: 98; S aureus helic: 8

Results for CC(=O)N=Nc1c2[nH]c3ccccc3nc-2c2ccccc12 ?
Sa growth 42C: 7.6*; S aureus helic: 17

How did CC(=O)N/N=C/c1cc2ccccc2nc1Cl do in these assays?
Sa growth 42C: 101; S aureus helic: 21

Results for Cc1nc2c(C(=O)NCc3ccccc3)c[nH]n2c(=O)c1Cc1ccccc1Cl ?
Sa growth 42C: 0.7*

Results for CN1/C(=C/C=C(C#N)C#N)C=Cc2ccccc21 ?
Sa growth 42C: 76; S aureus helic: -50

What do the screens show for `O=C1C(Sc2ccccc2)=C/C(=N/S(=O)(=O)c2cccs2)c2ccccc21`?
Sa growth 42C: 0.0*; S aureus helic: 16

How did Cc1cccc(CSc2nnc(-c3c[nH]c4ccccc34)n2C)c1 do in these assays?
Sa growth 42C: 107; S aureus helic: 16

What do the screens show for `Cc1cc(Nc2ccc(Cl)cc2C)nc(-n2nc(C)cc2C)n1`?
Sa growth 42C: 18

How did O=C(NCc1cccnc1)/C(=C\c1ccc(Br)cc1)S(=O)(=O)c1ccccc1 do in these assays?
Sa growth 42C: -1.3*; S aureus helic: 10

How did N=C1/C(=C2\Nc3ccccc3S2)CC(=O)N1Cc1ccco1 do in these assays?
Sa growth 42C: 41; S aureus helic: -24

Results for CCn1c2ccccc2c2cc(N3C(=O)C=CC3=O)ccc21 ?
Sa growth 42C: 3.8*

What do the screens show for `C=CCc1c(C)nc(SCC(C)C)[nH]c1=O`?
Sa growth 42C: 116; S aureus helic: 15

What do the screens show for `COc1ccc(-c2cc(=NC(CC(C)C)C(=O)O)c3cc(C)ccc3o2)cc1` (stereo not given)?
Sa growth 42C: 92; S aureus helic: 7

How did CC(C)(O/N=C(\C(=O)N[C@@H]1C(=O)N2C(C(=O)[O-])=C(C[n+]3ccccc3)CSC12)c1csc(N)n1)C(=O)O (stereo not given in full) do in these assays?
Sa growth 42C: 69

What do the screens show for `Cc1cn(C2CC(O)C(CO)O2)c(=O)[nH]c1=O` (stereo not given)?
Sa growth 42C: 81; S aureus helic: 16

Results for O=C(CCN1C(=O)c2ccccc2C1=O)Oc1ccc(Cl)cc1 ?
Sa growth 42C: 114; S aureus helic: 4

How did CC(C)N(Cc1ccccc1)S(=O)(=O)c1ccc(C(=O)Nc2nnc(-c3cccs3)o2)cc1 do in these assays?
Sa growth 42C: 7.3*; S aureus helic: -7

Results for Cc1oc2c(c1C(=O)O)C(=O)c1ccccc1C2=O ?
Sa growth 42C: 11; S aureus helic: 2

What do the screens show for `O=C(NCc1ccco1)C1CCCN1S(=O)(=O)c1ccc(-c2ccc(=O)[nH]n2)s1` (stereo not given)?
Sa growth 42C: 105; S aureus helic: 7

How did COc1ccccc1OCCn1c(NC(=O)c2ccccc2)nc2ccccc21 do in these assays?
Sa growth 42C: 109

Results for CC(NC(=O)c1ccccc1)c1n[nH]c(=S)n1C (stereo not given) ?
Sa growth 42C: 105; S aureus helic: 10

Results for Cc1nc2ccccc2n1CCc1nc2c3ccccc3nc(=S)n2[nH]1 ?
Sa growth 42C: 106; S aureus helic: -6

What do the screens show for `CCOC(=O)/C(C#N)=C/c1ccc2c(c1)Sc1ccccc1N2C`?
Sa growth 42C: 93; S aureus helic: -111

Results for CN1C(=O)/C(=C2\SC(N3CCCCCC3)=NC2=O)c2ccccc21 ?
Sa growth 42C: 111; S aureus helic: 43*

How did COc1ccc(NC(=O)CN2C(=O)CCn3nc(-c4cccn4C)cc32)cc1Cl do in these assays?
Sa growth 42C: 82

How did O=S(=O)(c1ccc(Cl)cc1)N1CN(C2CCCC2)c2nc3ccccc3nc21 do in these assays?
Sa growth 42C: 90; S aureus helic: 6

Source: PubChem BioAssay
